These results are taken from PubChem BioAssay.

Active and inactive are the calls of the source.

Assay [1] is described as follows: binders of probe aFSTL3 on microarray, primary screen, stem cell growth factor project, biochemical, small-molecule microarray, fluorescence 635/667 (AID 1064).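 Also: measures binding of the biotinylated anti-FSTL3 antibody to printed compounds.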 The settings on record: higher = more signal.
The nature of assay [2]: binders from COS7 lysate, DM2A8 probe, primary screen, torsin A project, cell lysate, small-molecule microarray, fluorescence 635/667 (AID 1065). The settings on record: higher = more signal, COS7 lysate expressing mutant human TOR1A.
Assay [3] is described as follows: binders of probe aFGF2 on microarray, primary screen, stem cell growth factor project, biochemical, small-molecule microarray, fluorescence 635/667 (AID 1067).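 Also: measures binding of biotinylated aFGF2 protein to printed compounds on slides; z-score merges feature fluorescence and signal-to-noise across triplicate slides.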 The settings on record: higher = more signal.
Assay [4] is described as follows: binders of probe aFGF10 on microarray, primary screen, stem cell growth factor project, biochemical, small-molecule microarray, fluorescence 635/667 (AID 1071).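 Also: score merges 667 nm spot intensity and signal to noise from triplicate slides.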 Conditions: higher = more signal.
The target of assay [5] is Neurogenic locus notch homolog protein 2 (Homo sapiens) (UniProt Q04721). In words: Notch2 binders on small-molecule microarrays, primary screen, biochemical, small-molecule microarray, 635 nm fluorescence, stem cell growth factors (AID 1073). The settings on record: Notch2 binding, higher = more signal.
Sequence of Neurogenic locus notch homolog protein 2 (Homo sapiens) (Q04721 whole entry, looked up, canonical isoform): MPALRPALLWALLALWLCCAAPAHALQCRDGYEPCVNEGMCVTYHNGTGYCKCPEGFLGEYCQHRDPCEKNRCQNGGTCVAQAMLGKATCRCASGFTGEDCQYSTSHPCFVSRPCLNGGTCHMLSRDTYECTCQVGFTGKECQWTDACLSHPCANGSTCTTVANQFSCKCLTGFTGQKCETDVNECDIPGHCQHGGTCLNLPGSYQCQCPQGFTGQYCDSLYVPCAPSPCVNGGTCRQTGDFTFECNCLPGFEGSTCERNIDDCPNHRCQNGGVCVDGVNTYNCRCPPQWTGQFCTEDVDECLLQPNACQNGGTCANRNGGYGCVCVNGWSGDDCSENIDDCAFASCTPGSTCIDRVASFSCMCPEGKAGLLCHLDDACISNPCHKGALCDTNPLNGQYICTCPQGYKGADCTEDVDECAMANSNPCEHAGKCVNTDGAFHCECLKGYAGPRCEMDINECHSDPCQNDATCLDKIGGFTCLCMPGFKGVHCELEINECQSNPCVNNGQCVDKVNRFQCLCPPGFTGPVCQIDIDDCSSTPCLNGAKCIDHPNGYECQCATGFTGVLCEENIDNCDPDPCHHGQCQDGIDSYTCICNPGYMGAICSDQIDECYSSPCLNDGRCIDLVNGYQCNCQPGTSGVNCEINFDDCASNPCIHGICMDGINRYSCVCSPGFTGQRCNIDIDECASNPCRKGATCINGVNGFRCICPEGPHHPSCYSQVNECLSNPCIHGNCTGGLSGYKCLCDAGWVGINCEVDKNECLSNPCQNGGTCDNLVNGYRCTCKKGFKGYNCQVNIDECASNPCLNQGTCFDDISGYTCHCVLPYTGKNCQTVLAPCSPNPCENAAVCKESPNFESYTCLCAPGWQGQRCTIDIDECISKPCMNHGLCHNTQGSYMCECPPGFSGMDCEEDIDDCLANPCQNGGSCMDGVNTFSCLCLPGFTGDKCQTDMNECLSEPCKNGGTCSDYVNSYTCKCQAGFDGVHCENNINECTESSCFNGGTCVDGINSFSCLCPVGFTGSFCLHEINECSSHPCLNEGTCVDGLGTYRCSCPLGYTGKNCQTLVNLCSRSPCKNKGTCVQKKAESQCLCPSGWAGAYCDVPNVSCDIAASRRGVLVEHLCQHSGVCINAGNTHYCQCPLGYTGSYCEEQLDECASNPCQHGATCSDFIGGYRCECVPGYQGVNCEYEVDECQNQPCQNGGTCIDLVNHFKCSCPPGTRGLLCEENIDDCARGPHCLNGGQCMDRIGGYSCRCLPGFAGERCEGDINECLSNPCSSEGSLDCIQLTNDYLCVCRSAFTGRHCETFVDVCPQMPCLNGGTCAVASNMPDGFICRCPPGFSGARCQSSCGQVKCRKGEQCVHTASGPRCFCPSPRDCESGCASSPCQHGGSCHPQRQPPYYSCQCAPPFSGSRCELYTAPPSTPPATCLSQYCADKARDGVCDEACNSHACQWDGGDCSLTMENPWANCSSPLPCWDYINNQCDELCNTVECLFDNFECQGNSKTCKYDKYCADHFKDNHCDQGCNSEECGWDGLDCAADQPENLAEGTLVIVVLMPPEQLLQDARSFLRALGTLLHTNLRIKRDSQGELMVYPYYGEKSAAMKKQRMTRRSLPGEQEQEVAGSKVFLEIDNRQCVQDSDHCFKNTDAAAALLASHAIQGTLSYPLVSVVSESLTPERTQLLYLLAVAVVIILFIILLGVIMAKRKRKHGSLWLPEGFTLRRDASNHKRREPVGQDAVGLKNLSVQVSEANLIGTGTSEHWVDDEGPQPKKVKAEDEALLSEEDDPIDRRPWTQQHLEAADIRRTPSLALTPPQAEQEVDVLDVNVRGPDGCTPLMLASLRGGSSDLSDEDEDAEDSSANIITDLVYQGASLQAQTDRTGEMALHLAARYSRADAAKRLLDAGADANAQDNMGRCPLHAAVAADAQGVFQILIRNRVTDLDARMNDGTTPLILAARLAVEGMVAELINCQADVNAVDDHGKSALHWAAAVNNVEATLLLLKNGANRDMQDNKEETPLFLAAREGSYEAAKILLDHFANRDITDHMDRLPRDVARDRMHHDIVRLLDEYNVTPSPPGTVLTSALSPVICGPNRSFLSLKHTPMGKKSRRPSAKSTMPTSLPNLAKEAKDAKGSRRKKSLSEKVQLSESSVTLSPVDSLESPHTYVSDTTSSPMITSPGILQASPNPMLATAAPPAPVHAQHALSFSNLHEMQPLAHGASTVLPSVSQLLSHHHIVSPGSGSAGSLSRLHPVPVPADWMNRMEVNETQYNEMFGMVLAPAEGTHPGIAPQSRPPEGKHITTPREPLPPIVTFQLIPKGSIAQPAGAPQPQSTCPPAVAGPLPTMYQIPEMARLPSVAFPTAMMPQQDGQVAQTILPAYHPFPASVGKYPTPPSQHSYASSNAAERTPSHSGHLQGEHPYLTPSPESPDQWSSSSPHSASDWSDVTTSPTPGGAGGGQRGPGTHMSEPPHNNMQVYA
Assay [6] has as its target Pro-neuregulin-1, membrane-bound isoform (Homo sapiens) (UniProt Q02297). Kind of assay: NRG1 binders on small-molecule microarrays, primary screen, psychiatric disease protein project, biochemical, small-molecule microarray, fluorescence 635/667 (AID 1075).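 Also: score combines 667 nm spot fluorescence with signal to noise.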 Conditions: NRG1 binding, 635 nm fluorescence, higher = more signal.
Assay [7] deals with Neuregulin-1 EGF-like domain. In words: binders of neuregulin-1 EGF-like domain, primary screen, biochemical, small-molecule microarray, 635 nm fluorescence (AID 1081).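 Also: binding of the protein to compounds printed on small-molecule microarray slides.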 Conditions: small-molecule microarray binding, higher = more signal.
Assay [8] can be described thus: FRG1 promoter luciferase signal modulators, primary screen, FRG1 inhibition for FSHD, cell-based, C2C12 myotubes, firefly/Renilla luciferase, luminescence (AID 1084). Conditions: higher = more signal, called active from +8 up or from −8 down.
Assay [9] is described as follows: binders of probe aFST on microarray, primary screen, stem cell growth factor project, biochemical, small-molecule microarray, fluorescence 635/667 (AID 1086).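 Also: score merges 667 nm fluorescence with signal-to-noise of each printed compound spot.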 Conditions: higher = more signal.
Assay [10] can be described thus: binders of probe aHhip on microarray, primary screen, stem cell growth factor project, biochemical, small-molecule microarray, fluorescence 635/667 (AID 1087).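 Also: score merges spot fluorescence at 667nm with spot signal to noise ratio.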 The settings on record: higher = more signal.

Sequence of Pro-neuregulin-1, membrane-bound isoform (Homo sapiens) (Q02297 whole entry, looked up, the tested form may be a part, canonical isoform): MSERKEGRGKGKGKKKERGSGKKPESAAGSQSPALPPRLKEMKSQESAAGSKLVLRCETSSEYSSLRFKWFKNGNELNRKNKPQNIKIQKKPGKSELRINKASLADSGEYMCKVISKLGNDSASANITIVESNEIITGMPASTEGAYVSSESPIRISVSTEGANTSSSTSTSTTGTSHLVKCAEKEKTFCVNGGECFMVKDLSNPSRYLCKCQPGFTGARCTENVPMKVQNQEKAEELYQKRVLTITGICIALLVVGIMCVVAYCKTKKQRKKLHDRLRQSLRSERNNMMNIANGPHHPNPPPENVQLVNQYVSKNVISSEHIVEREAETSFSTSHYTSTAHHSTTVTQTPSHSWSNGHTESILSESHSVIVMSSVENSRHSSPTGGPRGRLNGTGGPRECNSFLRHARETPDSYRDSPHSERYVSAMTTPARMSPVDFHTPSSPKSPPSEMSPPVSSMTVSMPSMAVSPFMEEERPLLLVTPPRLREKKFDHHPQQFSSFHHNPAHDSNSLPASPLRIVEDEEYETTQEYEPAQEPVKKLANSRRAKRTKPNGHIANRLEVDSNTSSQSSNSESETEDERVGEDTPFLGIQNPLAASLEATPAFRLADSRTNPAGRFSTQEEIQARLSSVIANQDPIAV

On to `CN(C)CCCCNC(=O)[C@H]1C[C@H]2C(=O)NCC(=O)N2[C@H]1c1cccc(OCCO)c1`, for which the composite z-score in [1] was -0.295; in [2], -0.0314; in [3], -0.155; in [4], -0.224; in assay [5], -0.342; in assay [6] it was 0.401. Also, the composite z-score is 1.19 in assay [7], -0.324 in assay [9] and -0.485 in [10]. Moreover, the z-score in assay [8] was 0.836 (inactive).

As for `CCCCC(=C=CC[C@@H](O)c1cccc(OCCO)c1)C[C@@H](O)COCc1ccccc1`, the composite z-score was -0.407 in [1]; -0.323 in [2]; -0.174 in assay [3]; 0.211 in [4]; -0.546 in assay [5]; 0.679 in assay [6]. For the same compound, the composite z-score in [7] was -0.0821; in [9], -0.336; in assay [10], 0.0053. Also, the z-score in [8] was -2.47 (inactive).

As to `COCCOC(=O)N1C(=O)[C@@]2(c3cc(C#CC4(O)CCCCCC4)ccc31)[C@H](c1ccc(OCCO)cc1)N1[C@H](c3ccccc3)[C@H](c3ccccc3)OC(=O)[C@H]1[C@@H]2C(N)=O`, the composite z-score in [1] is -0.392; in assay [2], 0.96; in [3], 0.014; in assay [4] it was 1.05; in [5], 0.96; in assay [6] it was 1.32. For the same compound, the values for the composite z-score in [7], in assay [9] and in assay [10] were 1.14, 0.48 and -0.0645, respectively. Moreover, the z-score in assay [8] is 0.11 (inactive).

`CC(C)C[C@@H]1NC(=O)[C@H]2C[C@@H](C(=O)NCCCCCNC(=O)CS)[C@@H](c3ccc(O)cc3)N2C1=O`: the composite z-score was -0.208 in [1]; 0.929 in assay [2]; 0.283 in assay [3]; 0.834 in [4]; 0.74 in assay [5]; 1 in assay [6]. For the same compound, the figures for the composite z-score in assay [7], in assay [9] and in [10] were 1.3, 0.0724 and -0.236, respectively. Besides, the z-score in assay [8] was -0.232 (inactive).

Consider `Cc1c(NC(=O)/C(C#N)=C/c2ccc(Cl)cc2)c(=O)n(-c2ccccc2)n1C`, for which the composite z-score is -0.268 in assay [1]; -0.113 in assay [2]; -0.0909 in [3]; 0.589 in assay [4]; 0.746 in [5]; 0.942 in assay [6]. Also, the composite z-score in assay [7] stood at 1.2; in [9], 0.52; in [10] it was 0.0623. The z-score in assay [8] is -0.131 (inactive).

Regarding `C=C(/C(=C/C[C@@H](OC(C)=O)c1ccccc1OCCO)c1cc(C(=O)OC)ccc1OC)C(C)C`, the composite z-score in assay [1] is -0.101; in [2] it was 0.179; in assay [3] it was -0.049; in [4], 0.643; in assay [5], 0.632; in [6], 0.685. The results for the composite z-score in [7], in assay [9] and in assay [10] were 0.5, -0.145 and -0.312, respectively. The z-score in assay [8] is 0.178 (inactive).

On to `C=CC[C@]1(C(=O)OC)N=C(c2ccc(OCCCO)cc2)O[C@H]1c1ccccc1N=[N+]=[N-]`, for which the composite z-score in assay [1] was 0.638; in assay [2], 0.402; in [3], 0.288; in [4], 1.13; in [5], 1.42; in [6], 1.5. The composite z-score in assay [7] amounted to 1.4; in assay [9] it was 1.03; in assay [10] it was 0.33. Besides, the z-score in assay [8] is 3.21 (inactive).

As for `COC(=O)[C@]1(CO)N=C(c2ccc(OCCCO)cc2)O[C@@H]1c1ccccc1CN=[N+]=[N-]`, the composite z-score is -0.0858 in assay [1]; -0.132 in assay [2]; -0.155 in assay [3]; -0.546 in assay [4]; -0.663 in assay [5]; -0.12 in [6]. The values for the composite z-score in [7], in assay [9] and in assay [10] were 1.16, -0.144 and -0.286, respectively. In [8], the z-score is 1.7 (inactive).

Turning to `O=C1OCCC/C=C\[C@H]2OC34C=CCN(Cc5ccccc5)C(=O)[C@H]3N(CCCCCO)C(=O)[C@@H]4C12` (stereo not given in full), the composite z-score in [1] is 0.566; in [2], -0.079; in assay [3] it was -0.147; in [4], -0.0433; in [5], -1.12; in [6] it was 1.05. Further, the values for the composite z-score in assay [7], in assay [9] and in assay [10] were 0.387, -0.693 and -0.116, respectively. For the same compound, the z-score in assay [8] is 2.92 (inactive).

Regarding `O=C1N(Cc2ccccc2)c2ccccc2[C@H]2OC(c3ccc(OCCCO)cc3)=N[C@@]12Cc1ccccc1`, the composite z-score in [1] is 0.85; in assay [2], 0.205; in assay [3], 0.202; in [4] it was 0.862; in assay [5], 0.45; in assay [6], 0.924. The values for the composite z-score in [7], in [9] and in assay [10] were 1.3, 1.03 and 0.115, respectively. Also, the z-score in assay [8] was -1.69 (inactive).

On to `COCCOC(=O)N1C(=O)[C@@]2(c3cc(C#Cc4ccc(OC)cc4)ccc31)[C@H](c1ccc(OCCO)cc1)N1[C@H](c3ccccc3)[C@H](c3ccccc3)OC(=O)[C@H]1[C@@H]2C(=O)N1CCCCCCC1`, for which the composite z-score in assay [1] turned out to be 2.51; in assay [2], 0.351; in assay [3], 0.684; in [4] it was 0.315; in [5] it was 0.753; in [6], 1.52. Moreover, the composite z-score in assay [7] was determined as 1.01; in [9] it was 2.75; in [10] it was 2.59. Besides, in [8], the z-score is -0.531 (inactive).

Turning to `CCCC=C(CCC)[C@@H](NC(=O)c1ccco1)c1ccc(C(=O)OC)cc1`, the composite z-score in [1] is 0.0801; in assay [2] it was 0.127; in assay [3], 0.209; in assay [4] it was 0.72; in assay [5], 1.52; in assay [6], 1.65. For the same compound, the results for the composite z-score in [7], in [9] and in assay [10] were 1.2, 0.594 and -0.0507, respectively. Also, the z-score in assay [8] is 0.467 (inactive).

As for `COC(=O)[C@@]1(Cc2ccc(F)cc2)[C@H]2c3cc(C(=O)N4CCCC4)n(CCO)c3C[C@H]2CN1C(=O)c1ccccc1`, the composite z-score is 0.0451 in assay [1]; -0.124 in [2]; 0.153 in [3]; 0.603 in assay [4]; 1.64 in assay [5]; 1.06 in [6]. The composite z-score worked out at 1.26 in assay [7], 0.537 in assay [9] and 0.628 in assay [10]. For the same compound, the z-score in assay [8] was 0.383 (inactive).

On to `CCCC[C@H]1OB(O)C[C@H]2C1=C(COC)C[C@H]1C(=O)C=CC(=O)[C@H]12`, for which the composite z-score in assay [1] is -0.54; in [2] it was 0.007; in [3] it was -0.0582; in assay [4], 0.183; in [5], 0.861; in [6], -0.279. The values for the composite z-score in [7], in assay [9] and in assay [10] were -0.0265, 0.534 and 0.206, respectively. In addition, in [8], the z-score was 0.254 (inactive).

Take `COCCOC(=O)N1C(=O)[C@@]2(c3cc(C#CCCO)ccc31)[C@H](C(=O)N1CCc3cc(OC)c(OC)cc3C1)[C@H]1C(=O)O[C@H](c3ccccc3)[C@H](c3ccccc3)N1[C@@H]2c1ccccc1OCCO`: the composite z-score in assay [1] is -0.327; in assay [2], 0.255; in [3], -0.0336; in [4], 1; in assay [5] it was 1.47; in assay [6], 0.317. For the same compound, the composite z-score is 1.19 in assay [7], 0.0205 in [9] and -0.111 in [10]. Besides, the z-score in assay [8] is -0.742 (inactive).

In the case of `COCCCN1C(=O)[C@@]2(Cc3ccccc31)c1ccccc1C(=O)N(Cc1ccccc1OC)[C@H]2c1ccc(CO)cc1`, the composite z-score in assay [1] was 0.303; in assay [2] it was -0.457; in assay [3], -0.122; in assay [4], -0.279; in assay [5], -0.228; in assay [6] it was 0.731. Moreover, the values for the composite z-score in [7], in [9] and in assay [10] were -0.944, 0.023 and -0.181, respectively. Also, in assay [8], the z-score is -0.193 (inactive).
